20 compounds from PubChem BioAssay AID784 (The Scripps Research Institute Molecular Screening Center, 2007) can be followed below.

The structures appear in SMILES notation. The campaign covered roughly 30,000 compounds. About 130 (0.43%) were called active. This is one part of a sample in which actives are shown more often than they occur. Values without a mark were called inactive. Rule as the data show it: active = activation above about 65%; inactive = the rest.

Sequence of Lysosomal acid glucosylceramidase (Homo sapiens) (P04062 whole entry L483P): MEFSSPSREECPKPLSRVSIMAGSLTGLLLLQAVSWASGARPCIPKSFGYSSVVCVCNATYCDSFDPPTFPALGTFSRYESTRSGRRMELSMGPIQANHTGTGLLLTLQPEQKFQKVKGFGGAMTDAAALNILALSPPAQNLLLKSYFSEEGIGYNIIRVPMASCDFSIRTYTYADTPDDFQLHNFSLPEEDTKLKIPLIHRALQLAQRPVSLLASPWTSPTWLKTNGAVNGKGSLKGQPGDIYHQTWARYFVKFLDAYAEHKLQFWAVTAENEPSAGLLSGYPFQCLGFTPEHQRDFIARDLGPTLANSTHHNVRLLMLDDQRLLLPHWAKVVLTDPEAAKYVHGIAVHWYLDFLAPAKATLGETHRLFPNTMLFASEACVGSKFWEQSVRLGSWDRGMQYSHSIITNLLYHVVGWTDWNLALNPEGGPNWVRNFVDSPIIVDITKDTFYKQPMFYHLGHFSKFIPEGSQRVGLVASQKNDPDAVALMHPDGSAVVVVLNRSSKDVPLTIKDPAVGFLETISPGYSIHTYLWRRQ

The assay addresses Lysosomal acid glucosylceramidase (Homo sapiens) (UniProt P04062). The assay can be described thus: GBA activity enhancers in patient fibroblasts, primary screen, cell-based (AID 784).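 Also: 0% = vehicle wells and 100% = positive control wells.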 The following applies: L444P Gaucher fibroblasts, 4-MU-glucoside fluorescence, 3 days; at 10 µM; stronger effect = higher value.
On to `Cc1ccc(S(=O)(=O)NCC(=O)OCC(=O)N2CCc3ccccc32)cc1`, for which the activation is -6.72%.

For `CCOc1ccccc1-n1c(SCC(=O)N2CCCC2)nnc1-c1ccoc1C`, the activation was 0.64%.

As for `COC(=O)c1cn(-c2ccccc2)nc1-c1cccnc1`, the activation was 64.9%.

With `CC(C)C[C@H](NC(=O)NCCc1ccc(Cl)cc1)C(=O)O`, the activation is -14.7%.

For the compound `CCN1C(=O)C(C(=O)NC(C)c2ccccc2)C2CC1(C)Oc1ccccc12` (stereo not given), the activation was -6.62%.

Consider `Cn1c(=O)n(C)c(=O)n(CC(=O)N2CCCCC2)c1=O`, for which the activation was -12.6%.

As for `O=c1nc(N2CCOCC2)nc2n1CCO2`, the activation was 0.48%.

In the case of `Cc1ccccc1NC(=O)c1cc(S(=O)(=O)N2CCOCC2)cs1`, the activation was -11.8%.

Take `O=C(COc1ccc2c3c(c(=O)oc2c1)CCC3)NC1CCCCC1`: the activation is 9.84%.

For `Cc1ccc(C(=O)NC2CC(C)(C)NC(C)(C)C2)c(C)c1`, the activation was -52.5%.

In the case of `COc1cc(NS(=O)(=O)c2ccccc2)ccc1-n1nc(C)cc1C`, the activation was 4.78%.

As to `COc1ccccc1N1CC(O)=C(c2nc3ccccc3s2)C1=N`, the activation is 8.76%.

`CCCCn1c(SCC(=O)N2CCC(C(=O)OCC)CC2)nc2cc(S(N)(=O)=O)ccc21`: the activation was -6.49%.

With `CCCc1nnc(NC(=O)c2cc(OC)cc(OC)c2)s1`, the activation was -49.8%.

As to `CCOC(=O)C1CCCN(C(=O)c2cncc(Br)c2)C1` (stereo not given), the activation is -20.7%.

With `CCN(CC)S(=O)(=O)c1cccc(C(=O)Nc2ccccc2)c1`, the activation is -3.99%.

As to `Cc1ccc(-c2noc(CCC(N)=O)n2)cc1`, the activation was 1.93%.

`C=CCn1c(SCc2cc(C(=O)OC)c(C)o2)nnc1-c1ccncc1`: the activation is 31.7%.

Consider `Cc1cc(C)nc(SCc2nnc(SCC(=O)OC3CCCCC3)o2)n1`, for which the activation is -16%.

Turning to `CC(c1ccccc1)n1c(NCCCn2ccnc2)nc2c1c(=O)[nH]c(=O)n2C` (stereo not given), the activation was -10.3%.
